Screening results: PubChem, National Center for Advancing Translational Sciences (NCATS)
HttQ103 aggreg: mutant huntingtin aggregation inhibition | PC12 HttQ103-GFP aggregates, Acumen cytometry, 40 h | Potency, µM (doses to about 46.1 µM), without a hit: at the top dose activity change, negative = inhibition, hits mostly inhibitors | actives 1.1% (n = 220,000) | AID 1688; note: potency is the fitted concentration of half-maximal effect; % is set by controls: 0 for no effect and ±100 for the full control effect; nearly all actives have a fitted effect of over 60% in size
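Huntingtin Q103 exon 1–GFP aggregates in induced PC12 cells (100 nM tebufenozide) were quantified by cytometry from lysates, with compounds dosed in titration.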
IMPase Li inh: IMPase inhibition in cells with lithium potentiation; Potency, µM (doses to about 59.4 µM), for the others: at the highest dose activity, negative = IMPase inhibition, actives largely listed as inhibitors; CHO-M1 cells, IP1 TR-FRET (IP-One), carbachol + lithium; actives 0.35% (n = 210,000);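 note: IP1 builds up when IMPase is blocked and the TR-FRET signal falls; potency is the fitted concentration of half-maximal effect; plate controls were basal vehicle for no effect and high inhibitor control for full effect; nearly all actives have a fitted effect of over 50% in size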
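Concentration–response in CHO-M1 cells, lithium-potentiated; 30 min at 37C. IP1 detected by competitive TR-FRET after 10 min lysis at RT. Hill-fitted AC50.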
IMPase cell inh: IMPase inhibition in cells. P97697. CHO-M1 cells, IP1 accumulation, HTRF TR-FRET ratio. inhibition (IP1 accumulation), % at 46.1 µM. 120,000 tested, under 10 active; active = well fitted curve in the direction sought with a large enough effect in the signal ratio, not every such curve was filed as active; inconclusive = small, poorly fitted or top-dose-only effect, or a change in a side signal; inactive = no such curve, though single readings can be large or run the other way; the % refers to the signal ratio;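 note: cells stimulated with carbachol in lithium chloride buffer; plate controls were DMSO basal wells for no effect and reference inhibitor wells for full effect; higher means more IMPase inhibition seen as more IP1 and lower FRET ratio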
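Carbachol-driven Gq signalling in CHO-M1 cells (2000/well) generates IP1. Compounds that block IMPase raise IP1 and so reduce the FRET signal from Eu-anti-IP1 and d2-IP1 after a 10 min room-temperature lysis.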
HPGD inh: inhibitors of human 15-hydroxyprostaglandin dehydrogenase (HPGD) | purified HPGD, NADH fluorescence kinetic, PGE2 substrate | Potency, µM, without a hit: top-dose activity change, negative = inhibition, hits mostly inhibitors | actives 4.3% (n = 150,000) | AID 894; active = well fitted inhibition curve with a large enough effect, not every such curve was filed as active; inconclusive = small, poorly fitted or top-dose-only effect, or another doubt; inactive = no such curve, though single readings can be large or run the other way; note: potency is the fitted concentration of half-maximal effect; % is set by controls: 0 for no effect and ±100 for the full control effect
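NADH formation kinetics: reaction with 30 uM PGE2 and 1 mM NAD+ (final), 20 nM enzyme, Tris-HCl pH 8 with Tween 20, after 15 min compound preincubation at room temperature. Fluorescence change, last versus first of five reads.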
ALDH1A1 inh: ALDH1A1 (human) enzyme inhibition; Purified ALDH1A1, NADH fluorescence, propionaldehyde substrate; Potency, µM (doses to about 75.3 µM), for inactives: at the highest dose activity, negative = inhibition, usual class: inhibitors; actives 7.3% (n = 220,000); AID 1030; active = well fitted inhibition curve with a large enough effect, not every such curve was filed as active; inconclusive = small, poorly fitted or top-dose-only effect, or another doubt; inactive = no such curve, though single readings can be large or run the other way;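 note: potency is the fitted concentration of half-maximal effect; plate controls were no enzyme wells and a reference inhibitor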
Target sequence (P00352 whole entry, looked up): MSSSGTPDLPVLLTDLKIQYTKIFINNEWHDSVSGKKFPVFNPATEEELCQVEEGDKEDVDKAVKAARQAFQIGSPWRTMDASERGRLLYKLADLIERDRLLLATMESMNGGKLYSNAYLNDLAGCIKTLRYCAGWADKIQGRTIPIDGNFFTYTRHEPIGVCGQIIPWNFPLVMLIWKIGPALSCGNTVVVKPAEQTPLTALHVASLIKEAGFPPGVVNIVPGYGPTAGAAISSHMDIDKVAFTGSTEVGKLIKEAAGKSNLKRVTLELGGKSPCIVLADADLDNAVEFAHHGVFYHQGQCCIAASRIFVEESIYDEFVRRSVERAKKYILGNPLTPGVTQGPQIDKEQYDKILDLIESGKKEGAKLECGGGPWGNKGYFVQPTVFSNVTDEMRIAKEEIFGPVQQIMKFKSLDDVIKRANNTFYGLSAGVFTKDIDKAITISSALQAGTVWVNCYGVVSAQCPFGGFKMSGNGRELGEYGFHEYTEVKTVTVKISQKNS
HTT cytoprotect: protects HTT-Q103 PC12 cells, measured by ATP. PC12 HTT-Q103 induced, cytoprotection, ATP luminescence, 40 h. Potency, µM (highest dose often 56.4 µM), without a hit: cytoprotection (ATP increase), hits mostly activators. actives 0.14% (n = 230,000). AID 1471; note: potency is the fitted concentration of half-maximal effect; % of control where 0% means no effect; nearly all actives have a fitted effect of over 45% in size
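PC12 cells stably carrying ecdysone-inducible Htt exon 1 (Q103)–GFP were induced with 100 nM tebufenozide (final) alongside library compounds in a dose series. Cytoprotection was scored as retained ATP by ATPlite luminescence.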
The depositor's hits bear a star; ? = inconclusive; nt = no result given; [ ] = dose if it differs, or a comment. Sampled rows, rich in hits. Any-hit rate of the full collection: about 9.4%. Unless noted, calls come from the whole dose curve; as a rule, active = well fitted curve in the direction sought with a large enough effect; inconclusive = small, poorly fitted or top-dose-only effect, or another doubt; inactive = no such curve, though single readings can be large; an effect the other way counts as inactive or inconclusive.

SMILES | HttQ103 aggreg | IMPase Li inh | IMPase cell inh | HPGD inh | ALDH1A1 inh | HTT cytoprotect
C[C@@H](C(=O)Nc1ccc2ccccc2c1)[C@H]1C[C@]1(C)[C@H](NC(=O)c1cccnc1)c1ccccc1 | ? | 16% | nt | -5% | 11µM* | -88%
COc1ccc(CN2C(=O)CS(=O)CC2=O)cc1OC | 16% | -1% | 8 | -12% | 8.9µM* | -6%[10 µM]
Cc1ccsc1/C=N\NC(=O)c1n[nH]c2c1CCC2 | -12% | 2% | 1 | -30% | -7% | -43%[10 µM]
CCOc1cccc(=O)c2c(C)n(Cc3ccco3)c(C)c12 | 10% | 1%[38.3 µM] | 6 | ? | 2.2µM* | 0%
CNc1cc(-c2ccccc2CN(C)C)ncn1 | nt | 11% | nt | nt | ? | -2%
Cc1ccc(-c2nnc(Nc3ccc(O)cc3)c3ccccc23)cc1S(=O)(=O)NCc1nc2ccccc2[nH]1 | nt | nt | 5 | nt | nt | nt
Cc1ccc(C2Oc3ccccc3C3=C2C(c2cccs2)n2ncnc2N3)cc1 (configuration not stated) | -18% | 15%[38.3 µM] | 7 | -14% | 11µM* | -54%
CCc1ccccc1OCC(=O)Nc1ccc(S(=O)(=O)Nc2nc(C)cc(C)n2)cc1 | nt | nt | 2 | nt | nt | nt
C/C(Cn1nc([N+](=O)[O-])cc1C)=N\NC(=O)COc1ccc(Cl)cc1Cl | -17% | -3% | 2 | -13% | ? | -3%[10 µM]
O=c1[nH]c2c(s1)C(c1ccco1)C1C3CCC(C3)C1S2 (configuration not stated) | -2%[9.22 µM] | -5%[38.3 µM] | 6 | -28% | 13µM* | 15%
COc1cccc(N=Nc2c(N)[nH][nH]c2=O)c1 | -11% | 24% | nt | -25% | -1% | nt
Cc1ccc(S(=O)(=O)/C(C#N)=C/c2c(N3CCOCC3)nc3ccccn3c2=O)cc1 | -9% | 5%[38.3 µM] | 4 | 16µM* | 2% | -1%
CCCn1c(SCC(=O)c2ccc(CC)cc2)n[nH]c1=O | 0.89µM* | 7%[38.3 µM] | 2 | -19% | -4% | ?
CCOC(=O)c1c(C)n(-c2ccccc2)c2ccc(OC(=O)c3cccc(Cl)c3)cc12 | nt | nt | -8 | nt | nt | nt
CCN(CC)C(=O)CSc1nnc(COc2ccccc2)n1CC | 33% | 10%[38.3 µM] | 0 | -4% | -9% | 3%
Cc1ccc(-n2cc(-c3ccccc3)[nH]c2=O)cc1F | -15% | 27%[38.3 µM] | 7 | -23% | 20µM* | -9%
COc1cccc(-c2nccc(NC3CCNCC3)n2)c1 | nt | -3% | nt | -3% | 7% | 29%
COc1cccc(NC(=O)CN2CCSc3ccccc32)c1 | -6% | -4% | nt | nt | 19µM* | -9%
Cc1noc(C)c1S(=O)(=O)N1CCc2nc(COc3ccccc3)c3c(c2C1)CO[C@@H](C)C3 | nt | 16% | nt | -7% | -13%[13.5 µM] | 8%[10 µM]
Cc1nc(SC2CC(=O)N(c3ccccc3)C2=O)nc2c1CCCC2 (configuration not stated) | 2% | 33%[38.3 µM] | -9 | -10% | -12% | -12%
Cc1ccc(N(C(=O)CCl)C(C(=O)NC2CCCCC2)c2cccnc2)cc1C (configuration not stated) | 3.5µM* | 3% | nt | -10% | 9% | -86%[10 µM]
COc1ccccc1N1CCN(Cc2ccc(Br)o2)CC1 | 32% | 36%[38.3 µM] | -2 | -9% | 13µM* | 2%
COc1ccc(/C=N/NC(=O)Cn2nc([N+](=O)[O-])cc2C)c(OC)c1OC | 2%[9.22 µM] | nt | nt | nt | -3% | 5%[10 µM]
